# A selection: hits, their analogues and other compounds. The true share with any hit is near 4%.
# Gli-Sufu block – antagonists of Gli-Sufu signaling; Sufu-KO-LIGHT fibroblasts, Gli luciferase reporter luminescence; inhibition, % at 5 µM; 340,000 compounds, 0.74% hits;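 active means inhibition above about 55%, limit read from the data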;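 further: 0% = DMSO-treated cells and 100% = wells with medium but no cells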
# Shn3 inh set2 – Schnurri-3 reporter inhibition in Clone20 osteoblasts | inhibition, % at 12.5 µM | 360,000 compounds, 0.52% hits | Clone20 osteoblast Shn3 3'UTR firefly luciferase, 24 h | AID 588674;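 active means mean inhibition of at least 75% with every replicate also reaching 75%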;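 further: 0% = median of neutral control wells and 100% = pilot-screen positive control compound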
# Mdm2-MdmX inh – inhibitors of human Mdm2/MdmX interaction; SaOS-2 split-luciferase Mdm2/MdmX complementation, luminescence; 330,000 compounds, 3% hits; inhibition, % at 8 µM;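 active means inhibition of at least 50% at 8 µM in the primary screen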
# PAX8 reporter – PAX8 transcriptional activity inhibition; RMG-I TPO-luciferase reporter, SteadyGlo, 24 h; inhibition, % at 12.6 µM; 360,000 compounds, 1.2% hits; AID 652154;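 active means mean replicate inhibition at least 60% with every replicate also reaching 60%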;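 further: luciferase light reporting Pax8 driven TPO promoter activity; plate controls were median of neutral control wells for no effect and mitoxantrone controls for full effect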
# Beta apoptosis – beta cell apoptosis inhibition | INS-1E cytokine-induced death, ATP luminescence, 48 h; percent of positive-control rescue, neutral wells zero | protection from apoptosis, % (no concentration beside the values) | 300,000 compounds, 0.8% hits | AID 435005;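 active means Every replicate reaches about 75%, or at least half do and their mean reaches it too, limit read from the data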;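 further: 0% = cytokine-treated negative control wells and 100% = positive control rescue; higher means more ATP so stronger rescue from cytokine killing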
# CSC inhib – cancer stem cell inhibition. cancer stem cell-like cells viability, luminescence. inhibition, % at 7.5 µM. 300,000 compounds, 1.1% hits; in the data active means inhibition above about 75%; tested in HMLE shEcad cells
# Mdm2-MdmX conf – human Mdm2/MdmX binding inhibition, confirmed; 10,000 compounds, 55% hits; inhibition, % at 8 µM; luminescent assay; AID 489028; shares compounds with Mdm2-MdmX inh; in the data active means inhibition above about 40%
# FLuc counter – inhibits full-length luciferase, flagging false Mdm2/MdmX hits | 6,200 compounds, 77% hits | shares compounds with Mdm2-MdmX inh | inhibition, % at 8 µM | SaOS-2 full-length luciferase counterscreen, luminescence;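 active means mean inhibition at 8 µM reaching about 37%, which flags the compound as non-specific, limit read from the data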;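 further: p53-null SaOS-2 cells with luciferase driven by a doxycycline-inducible promoter; compound on cells about two nights before reading with doxycycline added after day one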
# * = called active by the depositor; ? = inconclusive; . = no result given.
SMILES,Gli-Sufu block,Shn3 inh set2,Mdm2-MdmX inh,PAX8 reporter,Beta apoptosis,CSC inhib,Mdm2-MdmX conf,FLuc counter
C[C@H](CO)N1C[C@H](C)[C@H](CN(C)C(=O)Nc2ccccc2)Oc2ncc(C3=CCCC3)cc2C1=O,.,.,.,3,.,.,.,.
Cc1nc([N+](=O)[O-])c(Br)n1CC(=O)c1ccc2ccccc2c1,-11,95*,87*,.,.,?,23,.
O=C(C[C@H]1CC[C@@H](NS(=O)(=O)c2ccc(F)cc2)[C@H](CO)O1)N1CCC(Cc2ccccc2)CC1,.,.,.,28,.,.,.,.
COc1ccc(CN(C)C[C@@H]2OCCCC[C@@H](C)Oc3ccc(NC(=O)CCC(F)(F)F)cc3C(=O)N([C@H](C)CO)C[C@@H]2C)cc1,.,.,.,2,.,.,.,.
CCCC(=O)N=C1SC2CS(=O)(=O)CC2N1c1ccc(-c2nc3ccc(C)cc3s2)cc1 (stereo not drawn),-74,-51,73*,-225,-4,10,-110,.
C[C@H]1CCCCO[C@@H](CN(C)C(=O)CCCN(C)C)[C@@H](C)CN([C@@H](C)CO)C(=O)c2cc(NS(C)(=O)=O)ccc2O1,.,.,.,-2,.,.,.,.
COc1ccccc1/C=C/C(=O)c1c2c(c(C)[nH]c1=O)CCCC2,5,-31,85*,.,-16,.,99*,56*
O=C(Nc1ccc(Cl)cc1)Nc1cc([N+](=O)[O-])ccc1F,-10,19,49,-4,29,43,.,.
NC(=O)c1oc2ccccc2c1NC(=O)c1ccc([N+](=O)[O-])o1,40,58,65*,74*,35,.,55*,32
O=C(c1ccc(F)cc1)N1C[C@@H]2N[C@H](C1)C2c1ccc(-c2ccccc2F)cc1 (stereo partly drawn),.,.,.,9,.,.,.,.
C[C@@H]1CN([C@H](C)CO)C(=O)Cc2cc(NS(=O)(=O)c3ccccc3)ccc2O[C@@H]1CN(C)S(C)(=O)=O,.,.,.,5,.,.,.,.
C[C@@H]1CCCCO[C@@H](CN(C)C(=O)Nc2ccccc2)[C@H](C)CN([C@H](C)CO)C(=O)c2cc(N(C)C)ccc2O1,.,.,.,-1,.,.,.,.
CN1CCN(C(c2cccc(Cl)c2)c2ccccc2Cl)CC1 (stereo not drawn),18,18,55*,-2,0,-2,44*,65*
CO[C@@H]1CN(C)C(=O)c2cc(NC(=O)C3CC3)ccc2OC[C@@H](C)N(Cc2cccc(F)c2)C[C@H]1C,.,.,.,12,.,.,.,.
COc1ccc(-c2nnc(Nc3nc4c(OC)cccc4s3)o2)c(OC)c1,28,62,68*,.,.,.,58*,48*
NC(N)=NN=C1CCCCCCCCCCC1,3,.,60*,-4,19,11,43*,58*
COCCn1c(C)cc(C2=NNC(=NC3CC3)SC2)c1C,91*,91*,95*,102*,3,7,94*,53*
CC(C)NC(=O)N(C)C[C@H]1Oc2c(NC(=O)Nc3ccc(F)cc3)cccc2C(=O)N([C@H](C)CO)C[C@H]1C,.,.,.,4,.,.,.,.
COc1ccc2c(c1)sc1nc(-c3ccccc3)cn12,54,?,84*,.,35,91*,70*,114*
CCOC(=O)c1ccc(NC(=O)c2c(N)n(Cc3ccccc3)c(=O)[nH]c2=O)cc1,9,27,96*,-20,53,-1,31,.
CCSC1=C(C#N)C(c2ccc(C)s2)CC(=O)N1 (stereo not drawn),0,-4,-19,.,-6,-14,.,.
C=CCn1c(SCC(=O)Nc2sccc2C(N)=O)nc2sc(CC)cc2c1=O,15,76,59*,.,7,15,38,74*
Cc1c(CCOC(=O)CC23CC4CC(CC(C4)C2)C3)sc[n+]1CC(=O)c1ccc(Br)cc1,3,94*,51*,.,38,118*,-2,.
CN(C)C(=O)c1cccc(-c2ccc3c(c2)[C@H]2[C@H](CCN2Cc2ccccc2F)[C@@H](CO)N3)c1,.,.,.,-14,.,.,.,.
COc1cccc(-c2nn3c(-c4cccc(C)c4)nnc3s2)c1,-19,-21,-31,.,0,.,.,.
CN(C)C(=O)C[C@@H]1CC[C@H]2[C@@H](COC[C@@H](O)CN2CC2CCCCC2)O1,.,.,.,12,.,.,.,.
